The text below walks through data of PubChem BioAssay.

Structures are written as SMILES. For some of these results: Results with a measured potency or affinity are listed apart. Some of the results follow. Records with an inconclusive call do not appear. Active and inactive are the calls of the source. Unless noted, no rule for the calls is given here.

Assay [1] is described as follows: Ring1 mRNA increase in mouse ESCs, confirmation, esBAF inhibitor project, cell-based, mouse ESC, RT-qPCR, cherry-pick (AID 743176;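 active = Ring1 gene expression raised more than 2-fold over untreated cells in both replicates at either tested dose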;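 also: Ring1 transcript normalised to actin housekeeping signal by TaqMan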). To be noted: mouse ESC E14, Ring1 mRNA RT-qPCR fold change, stronger effect = higher value. In general terms: In qPCR the cycle at which signal appears reflects the starting amount.
The nature of assay [2]: Fgf4 mRNA decrease in mouse ESCs, confirmation, esBAF inhibitor project, cell-based, mouse ESC, RT-qPCR, cherry-pick (AID 743177;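 active = Fgf4 expression under 0.8 fold of control in both repeat measurements at one or both tested doses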;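 also: Fgf4 transcript normalised to actin in duplex TaqMan qPCR; cells exposed to compound for 24 h before lysis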). The note with it: mouse ESC E14, Fgf4 mRNA qPCR fold change, stronger effect = lower value.
A short description of assay [3]: esBAF inhibition via Bmi1 de-repression, confirmation, cell-based, RT-qPCR, mouse ESC, single point, cherry-pick (AID 743180;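 active = Bmi1 expression fold change above 6 at either tested concentration, seen in replicate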). To be noted: mouse ESC E14, Bmi1 mRNA qPCR fold, stronger effect = higher value.
The nature of assay [4]: A549 cell cytotoxicity, cytotoxicity control, plate reader, single point, cherry-pick (AID 743188). The note with it: at 25 µM.
Assay [5] in a line: HepG2 cell cytotoxicity, cytotoxicity control, plate reader, single point, cherry-pick (AID 743189; in the data active = activity change below about -50%). To be noted: at 25 µM, stronger effect = lower value.
A short description of assay [6]: HEK293 cell cytotoxicity, cytotoxicity control, plate reader, single point, cherry-pick (AID 743190; in the data active = activity change below about -38%, passing the limit was not always enough). To be noted: at 25 µM.
Assay [7] can be described thus: A549 cell cytotoxicity, dose response, cytotoxicity control, plate reader, cherry-pick, antagonist series (AID 743412).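 Also: 0% = neutral control wells and -100% = positive control wells.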

On to `COc1cc2ccccc2cc1C(=O)Nc1ccncc1`, for which the fold change is 1.36 in assay [1] (Ring1 fold increase, at 7 µM); 1.54 (inactive) in assay [1] (at 33 µM); 1.73 in assay [3] (Bmi1 de-repression, at 7 µM); 2.14 (inactive) in assay [3] (at 33 µM). In addition, the Fgf4 expression fold change in assay [2] (Fgf4 expression, at 7 µM) was 0.817; in assay [2] (at 33 µM), 1.21 (inactive). In assay [4], the cell viability change % (negative = cytotoxic) is -3.23% (inactive). In addition, the figures for the activity change, negative = inhibition in assay [5] and in assay [6] were -16.4% (inactive) and 6.79% (inactive), respectively.
Turning to `O=C(NCCc1ccccc1)c1ccc2c(c1)OCCO2`, the call in assay [7] was inactive.
On to `COc1ccc(CNC(=O)COc2ccccc2C(=O)c2cnn(-c3ccccc3)c2)cc1OC`, for which the fold change in assay [1] (Ring1 fold increase, at 7 µM) is 1.09; in assay [1] (at 33 µM) it was 1.32 (inactive); in assay [3] (Bmi1 de-repression, at 7 µM), 1.36; in assay [3] (at 33 µM), 1.57 (inactive). For the same compound, the Fgf4 expression fold change in assay [2] (Fgf4 expression, at 7 µM) is 1.03; in assay [2] (at 33 µM) it was 0.967 (inactive). Besides, the cell viability change % (negative = cytotoxic) in assay [4] was 0.333% (inactive). In addition, the activity change, negative = inhibition is -55.5% (active) in assay [5] and -15.3% (inactive) in assay [6].
`CCc1c(C)sc(NC(=O)c2cccs2)c1C(N)=O`: the fold change is 1.31 in assay [1] (Ring1 fold increase, at 7 µM); 0.944 (inactive) in assay [1] (at 33 µM); 1.35 in assay [3] (Bmi1 de-repression, at 7 µM); 1.67 (inactive) in assay [3] (at 33 µM). Besides, the Fgf4 expression fold change was 1.09 in assay [2] (Fgf4 expression, at 7 µM) and 1.11 (inactive) in assay [2] (at 33 µM). For the same compound, the cell viability change % (negative = cytotoxic) in assay [4] was -14% (inactive). Moreover, the activity change, negative = inhibition was -29% (inactive) in assay [5] and -22.2% (inactive) in assay [6].
Consider `O=C(c1cc(-c2ccc(Cl)cc2)on1)N1CCN(c2ccccc2)CC1`, for which the fold change was 1.25 in assay [1] (Ring1 fold increase, at 7 µM); 1.06 (inactive) in assay [1] (at 33 µM); 1.17 in assay [3] (Bmi1 de-repression, at 7 µM); 1.27 (inactive) in assay [3] (at 33 µM). In addition, the Fgf4 expression fold change was 1.02 in assay [2] (Fgf4 expression, at 7 µM) and 0.994 (inactive) in assay [2] (at 33 µM). The cell viability change % (negative = cytotoxic) in assay [4] was -16.6% (inactive). For the same compound, the activity change, negative = inhibition was 9.34% (inactive) in assay [5] and -19.5% (inactive) in assay [6].
`COc1ccc(-c2[nH]ncc2-c2ccc3c(c2)OCCO3)c(O)c1`: the outcome in assay [7] was inactive.
On to `O=C(Cn1ncc(Cl)c(Cl)c1=O)c1ccc2c(c1)OCCO2`, for which the outcome in assay [7] was inactive.
As to `CCS(=O)(=O)n1nc(-c2ccc(OC)cc2)nc1SC`, the fold change in assay [1] (Ring1 fold increase, at 7 µM) is 1.25; in assay [1] (at 33 µM), 1.01 (inactive); in assay [3] (Bmi1 de-repression, at 7 µM) it was 1.24; in assay [3] (at 33 µM) it was 1.6 (inactive). In addition, the Fgf4 expression fold change in assay [2] (Fgf4 expression, at 7 µM) is 0.938; in assay [2] (at 33 µM) it was 1.05 (inactive). Moreover, the cell viability change % (negative = cytotoxic) in assay [4] is -13.7% (inactive). The activity change, negative = inhibition in assay [5] is -11.2% (inactive); in assay [6] it was -16.8% (inactive).
Regarding `Cc1cc(C)c(Cc2c(C)nc3c(C(=O)NCc4ccco4)cnn3c2C)c(C)c1`, the result in assay [7] was inactive.
Consider `Cc1csc(NC(=O)c2cnc3ccccc3n2)n1`, for which the compound was classed as inactive in assay [7].
The same measure, in the same setting: for `CCCOc1ccc2cc(-c3ccccn3)c(=O)oc2c1` the value was “inactive”.
In the case of `O=C(c1noc2c1CCCC2)N1CCc2ccccc2C1`, the fold change is 1.38 in assay [1] (Ring1 fold increase, at 7 µM); 1.19 (inactive) in assay [1] (at 33 µM); 1.08 in assay [3] (Bmi1 de-repression, at 7 µM); 1.13 (inactive) in assay [3] (at 33 µM). The Fgf4 expression fold change in assay [2] (Fgf4 expression, at 7 µM) was 1.06; in assay [2] (at 33 µM), 1.15 (inactive). Also, the cell viability change % (negative = cytotoxic) in assay [4] was -13.7% (inactive). Further, the results for the activity change, negative = inhibition in assay [5] and in assay [6] were 0.136% (inactive) and -12.4% (inactive), respectively.
For the compound `COc1ccc(Nc2ccc3ccccc3c2)cc1`, the fold change is 1.4 in assay [1] (Ring1 fold increase, at 7 µM); 1.14 (inactive) in assay [1] (at 33 µM); 1.37 in assay [3] (Bmi1 de-repression, at 7 µM); 2.11 (inactive) in assay [3] (at 33 µM). For the same compound, the cell viability change % (negative = cytotoxic) in assay [4] is -5.46% (inactive). For the same compound, the activity change, negative = inhibition is 10% (inactive) in assay [5] and -0.0365% (inactive) in assay [6].
As for `O=C(Nc1cccnc1Cl)c1cc(-c2ccccc2O)on1`, the fold change in assay [1] (Ring1 fold increase, at 7 µM) was 1.22; in assay [1] (at 33 µM), 1 (inactive); in assay [3] (Bmi1 de-repression, at 7 µM), 1.07; in assay [3] (at 33 µM), 1.14 (inactive). Also, the Fgf4 expression fold change in assay [2] (Fgf4 expression, at 7 µM) is 1.2; in assay [2] (at 33 µM) it was 1.05 (inactive). Further, the cell viability change % (negative = cytotoxic) in assay [4] is -9.75% (inactive). Further, the activity change, negative = inhibition in assay [5] was -4.96% (inactive); in assay [6] it was -13.7% (inactive).
Turning to `COc1ccc(N=Cc2c(O)[nH]c3ccccc23)cc1OC`, the fold change is 1.32 in assay [1] (Ring1 fold increase, at 7 µM); 1.03 (inactive) in assay [1] (at 33 µM); 1.45 in assay [3] (Bmi1 de-repression, at 7 µM); 2 (inactive) in assay [3] (at 33 µM). In addition, the Fgf4 expression fold change in assay [2] (Fgf4 expression, at 7 µM) was 1.1; in assay [2] (at 33 µM), 1.2 (inactive). Moreover, in assay [4], the cell viability change % (negative = cytotoxic) was 0.475% (inactive). Further, the activity change, negative = inhibition in assay [5] is 24% (inactive); in assay [6], -17.2% (inactive).
As for `O=C(NC1(Cc2ccccc2)CCN(Cc2ccc(-c3ccccc3)cc2)C1=O)c1ccccc1` (configuration not stated), the call in assay [7] was inactive.
For `CC(Cc1cccs1)NC(=O)c1cccc(Cl)c1` (configuration not stated), the fold change was 1.11 in assay [1] (Ring1 fold increase, at 7 µM); 1.07 (inactive) in assay [1] (at 33 µM); 1.36 in assay [3] (Bmi1 de-repression, at 7 µM); 1.53 (inactive) in assay [3] (at 33 µM). For the same compound, the Fgf4 expression fold change in assay [2] (Fgf4 expression, at 7 µM) is 1.02; in assay [2] (at 33 µM), 1.08 (inactive). For the same compound, the cell viability change % (negative = cytotoxic) in assay [4] was -16% (inactive). In addition, the values for the activity change, negative = inhibition in assay [5] and in assay [6] were -51.2% (active) and -22.2% (inactive), respectively.
As for `COc1ccc(-c2csc(Nc3cccc(C)n3)n2)cc1OC`, the fold change in assay [1] (Ring1 fold increase, at 7 µM) was 1.32; in assay [1] (at 33 µM), 1.24 (inactive); in assay [3] (Bmi1 de-repression, at 7 µM), 1.47; in assay [3] (at 33 µM), 2.28 (inactive). Also, the cell viability change % (negative = cytotoxic) in assay [4] is -8.92% (inactive). The activity change, negative = inhibition in assay [5] is 29% (inactive); in assay [6] it was 4.06% (inactive).
As for `Cc1cc(Cl)nc(NC(=O)Nc2cccc(Cl)c2)n1`, the fold change is 1.34 in assay [1] (Ring1 fold increase, at 7 µM); 1.28 (inactive) in assay [1] (at 33 µM); 1.61 in assay [3] (Bmi1 de-repression, at 7 µM); 1.24 (inactive) in assay [3] (at 33 µM). Further, the Fgf4 expression fold change in assay [2] (Fgf4 expression, at 7 µM) is 0.987; in assay [2] (at 33 µM) it was 1.08 (inactive). Besides, the cell viability change % (negative = cytotoxic) in assay [4] was -1.39% (inactive). Also, the activity change, negative = inhibition in assay [5] was -22.4% (inactive); in assay [6], 1.81% (inactive).
For the compound `COCCn1c(C)cc(C(=O)CSc2nc3ccccc3s2)c1C`, the compound was classed as inactive in assay [7].
